Among all 2,400 compounds or so, about 750 (31%) were called active. This is one part of the list. Values without a mark were called inactive.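 The calls were made as follows: active = median signal gain over dofetilide-blocked control wells reaching their mean plus 3 SD, so readout 1 at least 0; inactive = the rest.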
The compounds below were run against Voltage-gated inwardly rectifying potassium channel KCNH2 (Homo sapiens) (UniProt Q12809) (assay: modulators restoring hERG flux under dofetilide – cell-based, thallium flux, duplicate retest, dofetilide IC70, confirmation (AID 1835)). Conditions: hERG cell line, FluxOR thallium flux, dofetilide-blocked; at 10 µM; active compounds read high.
Voltage-gated inwardly rectifying potassium channel KCNH2 (Homo sapiens), sequence (Q12809 whole entry, looked up): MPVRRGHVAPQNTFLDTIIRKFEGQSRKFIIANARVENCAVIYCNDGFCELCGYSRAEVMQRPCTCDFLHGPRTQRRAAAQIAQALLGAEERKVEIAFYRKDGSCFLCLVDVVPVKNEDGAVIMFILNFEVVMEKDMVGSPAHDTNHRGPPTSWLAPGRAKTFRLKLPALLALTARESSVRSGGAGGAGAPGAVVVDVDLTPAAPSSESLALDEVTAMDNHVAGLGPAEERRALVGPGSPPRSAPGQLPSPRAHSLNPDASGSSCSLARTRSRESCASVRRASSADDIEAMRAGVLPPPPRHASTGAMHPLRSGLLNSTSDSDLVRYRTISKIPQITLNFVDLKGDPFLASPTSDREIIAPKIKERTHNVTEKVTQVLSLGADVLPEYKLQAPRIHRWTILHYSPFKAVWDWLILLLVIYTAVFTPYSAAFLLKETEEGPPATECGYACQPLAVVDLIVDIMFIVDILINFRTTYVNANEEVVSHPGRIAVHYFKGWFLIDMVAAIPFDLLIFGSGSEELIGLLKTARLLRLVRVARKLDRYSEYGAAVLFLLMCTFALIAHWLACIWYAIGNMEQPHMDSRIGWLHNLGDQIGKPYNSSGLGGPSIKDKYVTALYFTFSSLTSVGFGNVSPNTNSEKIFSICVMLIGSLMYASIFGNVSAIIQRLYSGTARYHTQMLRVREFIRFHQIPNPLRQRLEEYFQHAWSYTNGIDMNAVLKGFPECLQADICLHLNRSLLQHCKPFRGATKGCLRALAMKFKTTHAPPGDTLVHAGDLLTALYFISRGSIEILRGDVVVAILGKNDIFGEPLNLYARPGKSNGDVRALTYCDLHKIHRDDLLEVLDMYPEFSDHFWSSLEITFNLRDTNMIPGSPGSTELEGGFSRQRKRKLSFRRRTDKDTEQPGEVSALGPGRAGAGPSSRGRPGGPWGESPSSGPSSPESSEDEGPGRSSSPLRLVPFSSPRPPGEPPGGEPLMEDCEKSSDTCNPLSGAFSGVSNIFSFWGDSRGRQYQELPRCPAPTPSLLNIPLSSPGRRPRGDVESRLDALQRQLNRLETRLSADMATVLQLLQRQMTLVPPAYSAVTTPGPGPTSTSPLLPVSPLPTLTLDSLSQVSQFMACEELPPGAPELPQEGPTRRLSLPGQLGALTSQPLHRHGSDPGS

SMILES	activity increase over dofetilide control, less the hit threshold
Cc1cccc(Cn2c(O)c(N=NC(=S)Nc3ccccc3F)c3ccccc32)c1	4% (active)
CC(=O)N(C1=C(N)C(=O)c2ccccc2C1=O)C(C)C	-12%
O=[N+]([O-])c1cccnc1Sc1n[nH]c(-c2ccc(Cl)cc2)n1	-14%
CC(NC(=O)NC1CCCCC1)c1ccccc1 (stereo not drawn)	9% (active)
Cc1nc(Oc2ccc(Cl)cc2)c2oc3ccccc3c2n1	-9%
Cn1c(O)c(N=Nc2nc(-c3ccccc3)cs2)c2ccccc21	65% (active)
Cc1nn(C(=O)CNC(=O)c2ccccc2)c(C)c1C	-17%
COc1ccc(S(=O)(=O)Nc2cccc(-n3cnnn3)c2)cc1	-20%
CC(=O)c1cc(N2CCC(C(=O)O)CC2)ccc1[N+](=O)[O-]	-22%
CCOC(=O)N1CCN(C(=O)c2ccc(Cl)c(S(=O)(=O)Nc3ccccc3)c2)CC1	5% (active)
Cc1ccc(Cl)cc1NC(=S)N/N=C/c1cccc2ccccc12	-11%
COc1ccc(Cc2c(O)nc(SCC(=O)NC(C)(C)C)[nH]c2=O)cc1	-17%
C/C(=N\NC(=O)c1cc2ccccc2cc1O)c1ccc(C)o1	50% (active)
COc1ccc(-c2ccc(/C=N/NC(=O)c3cccnc3)o2)c([N+](=O)[O-])c1	1% (active)
Cc1cc(C)c(Cn2c3ccccc3c3cnn(CC(=O)NCc4ccccn4)c(=O)c32)c(C)c1	-4%
C/C(CC(=O)Nc1ccccn1)=N\NC(=O)C(=O)Nc1cccc(Cl)c1C	-6%
Cc1nn(-c2ccc(Cl)cc2)c2sc(C(=O)c3c(N)n(C)c(=O)n(C)c3=O)cc12	67% (active)
Cc1ccc2[nH]cc(CCNC(=O)/C=C/c3ccco3)c2c1	-14%
Cn1nc(C(F)(F)F)c(-c2ccc(Br)cc2)c1NC(=O)c1cccnc1	6% (active)
Cc1cccc(NC(=S)N/N=C2/CCCCc3ccccc32)c1	-11%
Cc1ccc(C(=O)NC(C)c2ccc(C)c(C)c2)s1 (stereo not drawn)	-6%
CNC(=O)CSc1nnc(-c2ccco2)n1-c1ccccc1	-14%
CC1(C)CC(NC(=O)c2ccc(Cl)cc2Cl)CC(C)(C)N1	2% (active)
O=C(O)C1CCN1C1CCCCC1 (stereo not drawn)	-16%
COc1ccc(C(=O)CSc2nnc3ccc(-c4ccccn4)nn23)cc1	-11%
CCOC(=O)c1sc(=S)n2c1[nH]c(=O)c1ccc(C(=O)OC)cc12	51% (active)
COc1cc(Cl)c(C)cc1NC(=O)CSc1sc2c(O)cc(=O)[nH]c2c1C#N	1% (active)
Cc1cc(C(=O)NCCN2C(=O)S/C(=C\c3cccs3)C2=O)ccc1[N+](=O)[O-]	-1%

— PubChem BioAssay AID1835 (Johns Hopkins Ion Channel Center, 2009)
